Test results: PubChem BioAssay (NCI)
About 83,000 compounds went through this panel and 20% of them were active in at least one assay; those are over-represented in the sample as a whole.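 Compound tested at a single concentration for 48 hours in 96-well plates; a percent growth value below 10 was scored as active.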 Values without a mark were called inactive. Calls of active or inactive are those of the source.

Experiments:
Test in all cases: NCI-60 one-dose screen, 48 h (100 = growth as untreated, 0 = no growth, -100 = all killed)
Conditions in all cases: 10 µM unless noted
[1] = tested on: SN12C renal
[2] = tested on: UO-31 renal
[3] = tested on: TK-10 renal
[4] = tested on: ACHN renal
[5] = tested on: A498 renal
[6] = tested on: CCRF-CEM leukemia
[7] = tested on: SR leukemia
[8] = tested on: RPMI-8226 leukemia
[9] = tested on: OVCAR-8 ovarian
[10] = tested on: OVCAR-5 ovarian
[11] = tested on: OVCAR-4 ovarian
[12] = tested on: SK-OV-3 ovarian
[13] = tested on: IGROV1 ovarian
[14] = tested on: HS 578T breast
[15] = tested on: NCI/ADR-RES ovarian
[16] = tested on: T-47D breast
[17] = tested on: CAKI-1 renal
[18] = tested on: MOLT-4 leukemia
[19] = tested on: OVCAR-3 ovarian

Compound	growth [1]	growth [2]	growth [3]	growth [4]	growth [5]	growth [6]	growth [7]	growth [8]	growth [9]	growth [10]	growth [11]	growth [12]	growth [13]	growth [14]	growth [15]	growth [16]	growth [17]	growth [18]	growth [19]
C[n+]1ccc(C#N)c2ccccc21	104%	55.4%	129%	81.9%	95.3%	54.1%	67.5%	94.6%	111%	103%	64.7%	98.2%	70.5%	108%	101%	88.8%			
O=C(/C=C/c1ccc(Cl)cc1)c1ccccc1	98%	88.3%		110%	87.5%	87.9%	23.1%	1.52% (active)	97.5%	99.5%	107%	126%	101%	126%	107%	92.4%	101%	96.7%	101%
Clc1ccc2nc(Cl)c3ccccc3c2c1	87.3%	4.03% (active)	9.12% (active)		19.7%	81.6%	1.29% (active)	70.9%	50.8%	78%	-42.6% (active)	0.43% (active)	48.6%	56.8%	74.8%	-13.9% (active)	76.7%	83%	35.3%
CCC1(c2ccccc2)Oc2ccccc2-n2c(C#N)c3ccccc3c2C1=O (stereo unspecified)	95.6%	86.6%		96.5%	97%	95.6%	89.2%	92.6%	98.4%	108%	99.8%	91.4%	93.9%	105%	95.6%	91.7%	100%		103%
C=C1c2c(C)nn(-c3ccc(C#CCOC4OC(CO)C(O)C(O)C4O)cc3)c2N(C)C23C[C@H]1C1(C)c4c(C)nn(-c5ccc(C#CCOC6OC(CO)C(O)C(O)C6O)cc5)c4N(C)C(C)(C[C@H]12)C3 (stereo partly specified)	8.29% (active)	21.1%			4.38% (active)	-30.2% (active)	6.31% (active)	-36.4% (active)	12%	51%	14.7%	15.3%	24.7%	1.04% (active)	77.2%	7.11% (active)	-29.8% (active)	-14.9% (active)	3.73% (active)
CC(C)(C)c1cc(O)c(O)c(C(C)(C)C)c1	60.3%	27.3%	35.8%	18.3%	60.6%				39.8%	55.3%		67%	49.9%	43.6%	51.9%	12.8%		6.61% (active)	20.9%
CN(C)c1cccc2c(S(=O)(=O)N[C@H]3CC[C@H]4[C@@H]5CCc6cc(O)ccc6[C@H]5CC[C@]34C)cccc12	25.4%	10.7%	51.1%	30.8%	49%		-16.1% (active)	7.82% (active)	45.8%	78.1%	50.6%	33.3%	33.1%	56.5%	12.3%	21.5%			19.7%
COc1cc2c(C#N)n3c(c2cc1OC)C(=O)C(c1ccccc1)Oc1ccccc1-3 (stereo unspecified)	37.2%	15.8%			52.4%	17.1%	12.5%	28.7%	18.1%	69.2%	16%	97.6%	58.3%	73.5%	21.5%	17.1%	65.6%	63.4%	53.2%
O=C(c1ccccc1)c1ccco1	88.4%	88.7%	96%	98.9%	109%	93.3%	106%	101%	98.2%	114%		104%	99.5%	118%	95.7%	97%		91.7%	108%
CCOC(=O)/C(=C/c1ccccc1)C(=O)c1ccccc1	72.6%	53.1%		70.5%	87.5%	3.43% (active)	6.68% (active)	3.77% (active)	65.3%	97.3%	81.8%	92.6%	65.8%	88%	65.3%	73.6%	78.1%	33.1%	63.5%
O=C(Nc1ccc(OCc2nnc(-c3ccccc3)o2)c(F)c1)Nc1ccc(Cl)c(C(F)(F)F)c1	16.1%	-19% (active)	33.7%		18%	18.9%	0.0728% (active)	-21% (active)	24.5%	64.5%	26.8%	52.4%	36.3%	35.6%	17.8%	14.9%	16.4%	13.7%	15.4%
